According to PMC8384837, “Expanding the binding specificity for RNA recognition by a PUF domain”:

Legend:
Assay in all cases: yeast three-hybrid, YBZ-1, SC-Leu-His + 0.5 mM 3-AT, 4 days
Conditions in all cases: tags: N-Gal4 AD-HA kept; label: inside an RPR1-promoter hybrid RNA with tandem MS2 sites; ssRNA
[1] = biological target: PUM1 PUF domain R5-DWA (Homo sapiens, UniProt Q14671 828-1176, C1007D;R1008W;Q1011A)
Procedure, shortened: (§1)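 The interaction score is the log change in variant frequency from input to selection. Scores were computed in log2 with a pseudocount of 1 for absent variants, using Illumina sequencing of PCR-amplified repeat regions. The input came from four days on SC-Leu and the selection from four days on SC-Leu-His + 0.5 mM 3-AT. The cells were strain YBZ-1 (LexA–MS2 coat fusion, HIS3 reporter) co-expressing Pumilio-1 PUF domain libraries and matching RNA elements from a centromeric plasmid.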

[2] = biological target: PUM1 PUF domain R5-GHA (Homo sapiens, UniProt Q14671 828-1176, C1007G;R1008H;Q1011A)
Chain of PUM1 PUF domain R5-GHA (Q14671 828-1176 C1007G/R1008H/Q1011A): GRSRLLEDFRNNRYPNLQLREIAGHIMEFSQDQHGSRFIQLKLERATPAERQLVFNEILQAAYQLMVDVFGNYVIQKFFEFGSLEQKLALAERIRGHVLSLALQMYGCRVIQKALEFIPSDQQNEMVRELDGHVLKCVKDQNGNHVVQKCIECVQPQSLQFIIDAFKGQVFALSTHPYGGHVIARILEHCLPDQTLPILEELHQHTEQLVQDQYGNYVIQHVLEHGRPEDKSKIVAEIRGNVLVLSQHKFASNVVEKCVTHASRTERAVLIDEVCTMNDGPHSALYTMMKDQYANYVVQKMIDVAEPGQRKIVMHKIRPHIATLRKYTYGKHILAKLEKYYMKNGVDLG
Procedure, shortened: as §1

[3] = biological target: PUM1 PUF domain R1-CGE (Homo sapiens, UniProt Q14671 828-1176, S863C;R864G;Q867E)
Chain of PUM1 PUF domain R1-CGE (Q14671 828-1176 S863C/R864G/Q867E): as the sequence (Q14671 828-1176 C1007G/R1008H/Q1011A) above, with S36C, R37G, Q40E, G180C, H181R, A184Q counted along it
Procedure, shortened: as §1

[4] = biological target: PUM1 PUF domain R4-VNT (Homo sapiens, UniProt Q14671 828-1176, N971V;H972N;Q975T)
Chain of PUM1 PUF domain R4-VNT (Q14671 828-1176 N971V/H972N/Q975T): as the sequence (Q14671 828-1176 C1007G/R1008H/Q1011A) above, with N144V, H145N, Q148T, G180C, H181R, A184Q counted along it
Procedure, shortened: as §1

[5] = biological target: PUM1 PUF domain R3-LFS (Homo sapiens, UniProt Q14671 828-1176, C935L;R936F;Q939S)
Chain of PUM1 PUF domain R3-LFS (Q14671 828-1176 C935L/R936F/Q939S): as the sequence (Q14671 828-1176 C1007G/R1008H/Q1011A) above, with C108L, R109F, Q112S, G180C, H181R, A184Q counted along it
Procedure, shortened: as §1

[6] = biological target: PUM1 PUF domain R2-EWS (Homo sapiens, UniProt Q14671 828-1176, N899E;Y900W;Q903S)
Chain of PUM1 PUF domain R2-EWS (Q14671 828-1176 N899E/Y900W/Q903S): as the sequence (Q14671 828-1176 C1007G/R1008H/Q1011A) above, with N72E, Y73W, Q76S, G180C, H181R, A184Q counted along it
Procedure, shortened: as §1

[7] = biological target: PUM1 PUF domain R7-VTR (Homo sapiens, UniProt Q14671 828-1176, S1079V;N1080T;E1083R)
Chain of PUM1 PUF domain R7-VTR (Q14671 828-1176 S1079V/N1080T/E1083R): as the sequence (Q14671 828-1176 C1007G/R1008H/Q1011A) above, with G180C, H181R, A184Q, S252V, N253T, E256R counted along it
Procedure, shortened: as §1

[8] = biological target: PUM1 PUF domain R7-RVT (Homo sapiens, UniProt Q14671 828-1176, S1079R;N1080V;E1083T)
Chain of PUM1 PUF domain R7-RVT (Q14671 828-1176 S1079R/N1080V/E1083T): as the sequence (Q14671 828-1176 C1007G/R1008H/Q1011A) above, with G180C, H181R, A184Q, S252R, N253V, E256T counted along it
Procedure, shortened: as §1

[9] = biological target: PUM1 PUF domain R7-GCG (Homo sapiens, UniProt Q14671 828-1176, S1079G;N1080C;E1083G)
Chain of PUM1 PUF domain R7-GCG (Q14671 828-1176 S1079G/N1080C/E1083G): as the sequence (Q14671 828-1176 C1007G/R1008H/Q1011A) above, with G180C, H181R, A184Q, S252G, N253C, E256G counted along it
Procedure, shortened: as §1

Chain of PUM1 PUF domain R5-DWA (Q14671 828-1176 C1007D/R1008W/Q1011A): as the sequence (Q14671 828-1176 C1007G/R1008H/Q1011A) above, with G180D, H181W counted along it

With “GGCUAGAACUAGUGGAUCCCCCGGCGCCCGGCGGCUCGAGCCCGGGUAAGUGUUAAUAGUCUGCAUGCCGCCGGGCGCCAUGCCUGCAGGUCGACUCUAGAAAACAUG” the binding signal [1] was 5.07 log2 enrichment (interaction score) and the binding signal [2] was 2.33 log2 enrichment (interaction score).

“GGCUAGAACUAGUGGAUCCCCCGGCGCCCGGCGGCUCGAGCCCGGGUAAGUGUAAAUGGUCUGCAUGCCGCCGGGCGCCAUGCCUGCAGGUCGACUCUAGAAAACAUG” was tested, and the binding signal [3] was 3.82 log2 enrichment (interaction score).

With “GGCUAGAACUAGUGGAUCCCCCGGCGCCCGGCGGCUCGAGCCCGGGUAAGUGUAUAUAGUCUGCAUGCCGCCGGGCGCCAUGCCUGCAGGUCGACUCUAGAAAACAUG” the binding signal [4] was 2.54 log2 enrichment (interaction score).

In the case of “GGCUAGAACUAGUGGAUCCCCCGGCGCCCGGCGGCUCGAGCCCGGGUAAGUGUACAUAGUCUGCAUGCCGCCGGGCGCCAUGCCUGCAGGUCGACUCUAGAAAACAUG”, the binding signal [4] is reported as 0.69 log2 enrichment (interaction score).

In the case of “GGCUAGAACUAGUGGAUCCCCCGGCGCCCGGCGGCUCGAGCCCGGGUAAGUGUAAUUAGUCUGCAUGCCGCCGGGCGCCAUGCCUGCAGGUCGACUCUAGAAAACAUG”, the binding signal [5] is reported as 4.38 log2 enrichment (interaction score).

With “GGCUAGAACUAGUGGAUCCCCCGGCGCCCGGCGGCUCGAGCCCGGGUAAGUGUAAAAAGUCUGCAUGCCGCCGGGCGCCAUGCCUGCAGGUCGACUCUAGAAAACAUG” the binding signal [6] was 6.34 log2 enrichment (interaction score).

“GGCUAGAACUAGUGGAUCCCCCGGCGCCCGGCGGCUCGAGCCCGGGUAAGUUUAAAUAGUCUGCAUGCCGCCGGGCGCCAUGCCUGCAGGUCGACUCUAGAAAACAUG” was tested, and the binding signal [7] was 3.74 log2 enrichment (interaction score), the binding signal [8] was 2.57 log2 enrichment (interaction score) and the binding signal [9] was 3.64 log2 enrichment (interaction score).
